High-throughput results as filed in PubChem.
HADH2 inh: HADH2 (human) dehydrogenase inhibition. Q99714. recombinant HADH2, NADH fluorescence, beta-hydroxybutyryl-CoA. Potency, µM (highest dose often 57.1 µM), inactives show at the highest dose activity change, negative = inhibition, most hits filed as inhibitors. 73,000 compounds, 3.4% hits; further: potency means the concentration at half of the fitted maximal effect; on the % scale 0 is the no-effect control and ±100 the full control effect; nearly all actives have a fitted effect of over 60% in size
Target sequence (Q99714 whole entry, looked up, one chain of several): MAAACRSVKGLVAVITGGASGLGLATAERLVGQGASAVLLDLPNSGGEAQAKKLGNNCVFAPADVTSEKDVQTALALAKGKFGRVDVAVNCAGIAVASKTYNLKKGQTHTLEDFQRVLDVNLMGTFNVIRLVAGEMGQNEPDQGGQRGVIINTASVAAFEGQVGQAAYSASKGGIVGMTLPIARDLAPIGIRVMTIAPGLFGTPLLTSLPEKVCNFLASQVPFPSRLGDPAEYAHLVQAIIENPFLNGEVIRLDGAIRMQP
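Buffer 100 mM Tris-HCl pH 9.0/0.01% Tween-20; HADH2 20 nM; NAD+ 1 mM; beta-hydroxybutyryl-CoA 90 uM (all final). 15 min cpd preincubation, RT.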
HSD17B inh: blocks hydroxysteroid 17-beta dehydrogenase activity | recombinant HSD17B10, NADH fluorescence kinetic | Q99714 | 75,000 compounds, 7.6% hits | Potency, µM (top dose mostly 57.1 µM), inactives show top-dose activity change, negative = inhibition, actives largely listed as inhibitors | AID 893;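 further: the protocol describes HADH2 (HSD17B10) and not the HSD17B4 of the title; potency means the concentration at half of the fitted maximal effect; on the % scale 0 is the no-effect control and ±100 the full control effect; nearly all actives have a fitted effect of over 70% in size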
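Enzyme plus compound, 15 min room temperature; substrate mix added (NAD+ 1 mM, beta-hydroxybutyryl-CoA 90 uM final); plates read kinetically for NADH fluorescence. HADH2 was His-tagged, E. coli-derived, 20 nM.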
4-MU autofl: 4-MU region autofluorescence; compound autofluorescence, 340/450 nm, 4-MU equivalents; stronger effect = higher value; max dye-equivalent concentration, M; 59,000 compounds, 11% hits; in the data active means max dye-equivalent concentration above about 10 nM; inconclusive means mostly about 1.1 nM to 9.6 nM
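Compounds in 100 mM Tris, pH 8.0, incubated 15 min at room temperature, then fluorescence read at 340 nm excitation/450 nm emission. Signal converted to 4-MU dye-equivalent concentration using an on-plate six-point 4-MU standard curve.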
USP2a inhib: blocks human ubiquitin-specific protease USP2a; O75604; USP2a enzymatic assay, qHTS inhibition; Potency, µM (doses to about 38.3 µM), for inactives: at the top dose activity change, negative = inhibition, most hits filed as inhibitors; 60,000 compounds, 0.1% hits; further: potency means the concentration at half of the fitted maximal effect; nearly all actives have a fitted effect of over 60% in size
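Coupled readout: USP2-cleaved Ub-PLA2 (20nM final) turns over NBD C6-HPC (20uM final), Ex 460nm/Em 535nm after 2.5 h, time-zero read flagging artifacts. Enzyme (20nM final, pH 8.0 Tris) given 30 min RT with compound first; NEM defines full inhibition.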
A350 fluor: compound fluoresces in the Alexa 350 spectral region. Compound autofluorescence, 340/450 nm, Alexa 350 dye-equivalents; stronger effect = higher value. 59,000 compounds, 11% hits. max dye-equivalent concentration, M; in the data active means max dye-equivalent concentration above about 10 nM; inconclusive means mostly about 1.1 nM to 9.6 nM
AID923: qHTS Assay for Allosteric/Competitive Inhibitors of Caspase-1: Spectroscopic Profiling in AFC Spectral Region. Potency, µM (series often up to 57.5 µM), for the others: at the highest dose fluorescence increase, hits mostly activators. compound fluorescence, AFC spectral region (405/520 nm). AID 923, 2007. 75,000 compounds, 1.1% hits; further: potency means the concentration at half of the fitted maximal effect; 0% is about no effect
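Compound autofluorescence profiled at 405 nm ex/520 nm em during kinetic caspase 1 run (50 nM enzyme, 5 uM Ac-WEHD-AFC, HEPES pH 7.5, 10 mM DTT). Titration up to 57 uM; baseline from regression intercept, normalized to AFC standard curve.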
Active calls of the source: *; [ ] = remark or other dose. The list is not random: actives were taken first. Their share in the collection is about 13%. Unless noted, the call rests on the fitted dose curve; in most records, active means well fitted curve in the direction sought with a large enough effect; inconclusive means small, poorly fitted or top-dose-only effect, or another doubt; inactive means no such curve, though single readings can be large; an effect the other way counts as inactive or inconclusive.

`CCOCC(=O)Nc1ccc(-c2cn3cccnc3n2)cc1` gave HADH2 inh inactive, HSD17B inh 3.2µM*, 4-MU autofl 5.5e-06M*, USP2a inhib -6%, A350 fluor 5.7e-06M* and AID923 8%.
For CC1(NC[C@@H](O)COc2cccc3[nH]ccc23)CCC(C(C)(C)NC(=O)CBr)CC1 (some centres not stated) the results were HADH2 inh 7%, 4-MU autofl inactive and A350 fluor inactive.
CN(C)Cc1ccc(C(C)(C)C)cc1-c1cc(C(C)(C)C)ccc1CN(C)C was read as HADH2 inh 1%[11.4 µM], HSD17B inh 2%[11.4 µM], 4-MU autofl inactive, A350 fluor inactive and AID923 -2%[11.5 µM].
Screening C=CCNc1ncnc2c1cnn2-c1cccc(C)c1 returned HADH2 inh -22%, HSD17B inh 25µM* and AID923 -1%.
Screening C(=N\n1cnnc1)/c1ccc(N2CCOCC2)cc1 returned HADH2 inh inconclusive, HSD17B inh inconclusive, USP2a inhib 2% and AID923 5%.
For O=C(O)CCN1C(=O)c2ccccc2C1=O the results were HADH2 inh 8%, HSD17B inh -1%, 4-MU autofl inactive, USP2a inhib -3%, A350 fluor inactive and AID923 -1%.
Cc1ccc(N)cc1O was read as HADH2 inh -23%, HSD17B inh -6% and AID923 17%.
CC1(C)CC(=O)C(C2(O)C(=O)N(Cc3ccccc3)c3ccccc32)CO1 (configuration not stated) was read as HADH2 inh inconclusive, HSD17B inh 10µM*, 4-MU autofl inactive, USP2a inhib 10%, A350 fluor inactive and AID923 7%.
Screening CC1CN(S(=O)(=O)c2cccc(C(=O)OCC(=O)Nc3ccc4c(c3)OCO4)c2)CC(C)O1 (configuration not stated) returned HADH2 inh 2%, HSD17B inh 1%, 4-MU autofl inconclusive, USP2a inhib 28%, A350 fluor inconclusive and AID923 1%.
For O=C(CSc1ccc2nnc(-c3ccc(F)cc3)n2n1)NCC1CCCO1 (configuration not stated) the results were HADH2 inh inconclusive, HSD17B inh inconclusive, 4-MU autofl 1.6e-08M*, USP2a inhib -7%, A350 fluor 1.9e-08M* and AID923 0%.
For CC1=C(C(=O)N2CCCCC2)C(c2cccs2)C2=C(CCCC2=O)N1 (configuration not stated) the results were HADH2 inh inconclusive, HSD17B inh 32µM*, USP2a inhib 5% and AID923 3%.
For CCOC(=O)c1oc2nc(C(C)C)c3c(c2c1N)CCC3 the results were HADH2 inh 8%, HSD17B inh 2%, 4-MU autofl inconclusive, USP2a inhib -1%, A350 fluor inconclusive and AID923 0%.
`COc1ccc(-c2nn(C)c(=O)c3ccccc23)cc1CNS(C)(=O)=O` gave HADH2 inh 8%, HSD17B inh 0%, 4-MU autofl inactive, USP2a inhib 11%, A350 fluor inactive and AID923 -1%.
Screening COc1cccc(C2c3c(oc4ccccc4c3=O)C(=O)N2CCCN(C)C)c1OC (configuration not stated) returned HADH2 inh 17%, HSD17B inh -2%, 4-MU autofl 1.6e-08M*, USP2a inhib -11%, A350 fluor 1.6e-08M* and AID923 2%.
`O=C(CSc1ccc2nnc(-c3ccncc3)n2n1)NCc1ccco1` gave HADH2 inh 11%, HSD17B inh 3% and AID923 -2%.
